Measured values published in PubChem BioAssay (NCI).
The panel holds about 83,000 compounds, 20% with a hit somewhere; the sample as a whole holds those more often.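 For each line, cells grew in 96-well plates with the test compound present at a single concentration for 48 hours.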 A number with no mark means an inactive call. Calls of active or inactive are those of the source.

The molecules below were run on NCI-H460 lung (assay: NCI-60 one-dose screen, 48 h (100 = growth as untreated, 0 = no growth, -100 = all killed)). Settings: 10 µM unless noted.
Protocol: Growth inhibition of the NCI-H460 human Non-Small Cell Lung tumor cell line is measured as a screen for anti-cancer activity. Cells are grown in 96 well plates and exposed to the test compound for 48 hours. Compounds are tested at a single concentration, which is 10^-5 M for most compounds. The reported endpoint is percent growth (GI% or GIPRCNT), where numbers from 0 - 100% represent growth inhibition, and numbers from -100% - 0 represent cell death. For example, a value of 40 represents 60% growth inhibition. A value of 0 means no net growth occurred over the course of the experiment. A value of -40 indicates 40% of cells at the beginning of the experiment died by the end of the experiment. A value of -100 means all cells are dead at the end of the experiment.
NCI-60 Human Tumor Cell Lines Screen was performed using the standard one-dose NCI protocol, which is described in more detail at https://dtp.cancer.gov/discovery_development/nci-60/default.htm.
Compounds with GIPRCNT values below 10 were considered active. Activity score was based on GIPRCNT using the following formula: […]
Score is 0 for GIPRCNT values of 100 or above, 50 for GIPRCNT values of 0, and 100 for GIPRCNT values of -100.

| Compound | growth |
| --- | --- |
| COc1cc(Cl)cc(-c2nn(-c3cccc(NC(=O)c4cc(C(F)(F)F)cc(C(F)(F)F)c4)c3)cc2-c2ccncc2)c1 | 40.9% |
| Cc1ccc(S(=O)(=O)N2CCN(C(=O)CSc3nc4ccc(C)cc4[nH]3)CC2)cc1 | 110% |
| CCCCCCCCCCNCCSS(=O)(=O)O | -62.7% (active) |
| NC(=O)NC1(C(=O)O)CCCC1 | 112% |
| NC(=O)c1cc(Cl)ccc1NC(=O)c1ccccc1-c1ccccc1 | 13.2% |
| Cc1cccc2nnc(-c3ccccc3)n12 | 108% |
| O=C1C2C(C(=O)N1CC[Se][Se]CCN1C(=O)C3C(C1=O)[C@H]1C=C[C@@H]3C1)[C@H]1C=C[C@@H]2C1 (stereo not given in full) | -14.9% (active) |
| C[C@H]1O[C@@H](O[C@H]2[C@@H](O)C[C@H](O[C@H]3[C@@H](O)C[C@H](O[C@H]4CC[C@]5(C)C6C[C@@H](O)[C@]7(C)[C@@H](C8=CC(=O)OC8)CC[C@]7(O)C6CC[C@@H]5C4)O[C@@H]3C)O[C@@H]2C)C[C@H](O)[C@@H]1O (stereo not given in full) | -95.1% (active) |
| C[C@H]1C(=O)N2c3ccccc3[C@@]3(O)C[C@@H](n4cnc5ccccc5c4=O)C(=O)N1[C@@H]23 | 107% |
| CC(C)=CCNc1ncnc2c1ncn2C1OC(COP(=O)(O)O)C(O)C1O (stereo not given) | 80.3% |
| CCCCN=C(N)c1ccc(OCCSCCOc2ccc(C(N)=NCCCC)cc2)cc1 | 30.3% |
| COc1ccc2c(c1)c(CC(=O)[Se]C)c(C)n2C(=O)c1ccc(Cl)cc1 | 3.41% (active) |
| O=C(CN1CCN(c2ccc(Cl)cc2)CC1)N1CCN(c2nnc(-c3ccccc3)c(-c3ccccc3)n2)CC1 | 30.7% |
| CC(=O)Nc1ccc(C(=O)COc2ccc(/C=C3\CCc4ccccc4C3=O)cc2)cc1 | 124% |
| N#Cc1ccc(-c2csc(Nc3ccc4nc5n(c(=O)c4c3)CCC5)n2)cc1 | 101% |
| COc1c(Br)cc(C(c2cc(Br)c(OC)c(Br)c2)c2ccccc2C(=O)O)cc1Br | 105% |
| C/C(=C\CCc1ccoc1)CC/C=C(\C)CCCNc1ccc(F)cc1 | 92.7% |
| CCc1ccc(-c2nc(SCC(=O)NC3CCCCC3)n[nH]2)cc1 | 90.8% |
| N[C@H](CS)C(=O)O | 103% |
| Cn1cc(NC(=O)Nc2cc(C(=O)O)n(C)c2)cc1C(=O)O | 120% |

| Compound | growth |
| --- | --- |
| COc1cc2c(cc1OC)C(CC1(O)CCCCC1)N(S(=O)(=O)c1ccc(C)cc1)CC2 (stereo not given) | 8.16% [100 µM] (active) |
| CC(=O)Nc1cc2c3c(cccc3c1)-c1ccccc1-2 | 64.4% |
| Cc1sc2nc(N3CCCCC3)[nH]c(=O)c2c1C | 101% |
| Cc1ccc(C(NC(=O)c2ccccc2)c2ccc3cccnc3c2O)cc1 (stereo not given) | 4.02% (active) |
| FC(F)(F)c1cc(-c2nnc3n2N=C(N2CCCC2)CS3)cc(C(F)(F)F)c1 | 58.1% |
| CSc1nc(-c2ccc(O)cc2O)c2c(=O)[nH]c(Nc3ccc(S(=O)(=O)Nc4nc(C)cc(C)n4)cc3)nc2n1 | 111% |
| COc1cnc2c(c1)C(=O)c1c-2n(CCCNC(C)C)c(=O)c2cc(F)ccc12 | -32% (active) |
| Nc1nc2c(c(=O)[nH]1)C1(C(=O)Nc3ccccc31)c1c(nc(N)[nH]c1=O)N2 | 104% |
| Cc1ccc(NC(=O)c2sc3nc4c(cc3c2N)C(=O)CCC4)cc1 | 29% |
| CC(=O)N1N=C(c2ccc(Nc3ccnc4cc(Cl)ccc34)cc2)CC1c1ccc(Cl)cc1 (stereo not given) | 62.9% |
| CCCCCCCCCCCCCCCCNC(=O)Nc1ccc2ccccc2c1 | 99.2% |
| O=C(NN1C(=O)c2cc(C(=O)O)c(C(=O)O)cc2C1=O)c1ccncc1 | 111% |
| COc1ccc([N+](=O)[O-])c(S(=O)(=O)c2ccc(Cl)cc2)n1 | 98.1% |
| CN1CCN(CCCOc2ccc3ncnc(Nc4ccc(OCc5cccc(F)c5)c(Cl)c4)c3c2)CC1 | -68.9% (active) |
| Oc1c(Cl)cc(Oc2cc(Cl)c(O)c(CN3CCOCC3)c2)cc1CN1CCOCC1 | 93.4% |
| COc1cc(C2CC(c3ccc(C)cc3)=NN2C=O)ccc1OCCN(C)C (stereo not given) | 99% |
| COC(=O)c1cc2c(/C=C3/NC(=S)NC3=O)coc2n1C | 115% |
| O=C(N/N=C/c1ccc(Cl)cc1Cl)c1ccccc1Nc1cccc(C(F)(F)F)c1 | 104% |
| Nc1nc2c(nnn2Cc2ccc(Cl)c(Cl)c2)c(=O)[nH]1 | 104% |
| O=C(COc1ccc(/C=C2\Oc3ccc4ccccc4c3C2=O)cc1)c1ccc([N+](=O)[O-])cc1 | 104% |
